Reference: PubChem BioAssay (EPA / NIEHS)
Active and inactive are the calls of the source. Rule for the calls: active = hit-call score of the fitted dose curve at least 0.9, where 1 is the maximum; inactive = score below 0.9.

Key:
Details in all cases: mRNA level, 48 h; actives raise or lower the signal
[1] = read-out: Cytochrome P450 (CYP24A1), CYP24A1 (gene 1591); assay: LTEA_HepaRG_CYP24A1: Life Technologies and Expression Analysis (LTEA) Assay for Cytochrome P450 (CYP24A1) using HepaRG (AID 2283478)
Procedure, shortened: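 Differentiated HepaRG cells, pre-cultured 48 h, were exposed in duplicate for 48 h in serum-free induction medium to 8 half-log concentrations (top 100 uM, 0.5% DMSO). CYP24A1 mRNA was quantified by TaqMan qRT-PCR, normalized to ACTB/GAPDH/POLR2A, fitted bidirectionally versus DMSO.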

[2] = read-out: Cytochrome P450 (CYP1A2), CYP1A2 (gene 1544); assay: LTEA_HepaRG_CYP1A2: Life Technologies and Expression Analysis (LTEA) Assay for Cytochrome P450 (CYP1A2) using HepaRG (AID 2283479)
Procedure, shortened: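 Differentiated human HepaRG cells in serum-free induction medium were exposed in duplicate for 48 h to 8-point half-log concentrations up to 100 uM in 0.5% DMSO. CYP1A2 mRNA measured by qRT-PCR, normalized to ACTB, GAPDH, POLR2A; bidirectional fit vs DMSO.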

[3] = read-out: cysteine-aspartic acid protease (CASP8), CASP8 (gene 841); assay: LTEA_HepaRG_CASP8: Life Technologies and Expression Analysis (LTEA) Assay for cysteine-aspartic acid protease (CASP8) using HepaRG (AID 2283480)
Procedure, shortened: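 Concentration-response in duplicate up to 100 uM (half-log steps, 0.5% DMSO) on differentiated HepaRG cultures for 48 h. Expression change of CASP8 mRNA is determined by TaqMan qRT-PCR with housekeeping-gene normalization.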

[4] = read-out: Cytochrome P450 (CYP2B6), CYP2B6 (gene 1555); assay: LTEA_HepaRG_CYP2B6: Life Technologies and Expression Analysis (LTEA) Assay for Cytochrome P450 (CYP2B6) using HepaRG (AID 2283481)
Procedure, shortened: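 Differentiated HepaRG cells, serum-free induction medium, exposed 48 h in duplicate to 8-point half-log concentrations from 100 uM in 0.5% DMSO. CYP2B6 mRNA by qRT-PCR, normalized to ACTB, GAPDH, POLR2A; bidirectional fit versus DMSO.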

[5] = read-out: Cytochrome P450 2C19 (Homo sapiens) (UniProt P33261); assay: LTEA_HepaRG_CYP2C19: Life Technologies and Expression Analysis (LTEA) Assay for CYP2C19 using HepaRG (AID 2283482)
Procedure, shortened: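 Differentiated human HepaRG cells were exposed for 48 h in serum-free induction medium to 8 concentrations (top 100 uM, half-log steps, 0.5% DMSO). CYP2C19 mRNA was measured by qRT-PCR, normalized to ACTB/GAPDH/POLR2A, and fitted bidirectionally against DMSO.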

CYP2C8 (gene 1558) = assay: LTEA_HepaRG_CYP2C8: Life Technologies and Expression Analysis (LTEA) Assay for CYP2C8 using HepaRG (AID 2283483)
Procedure, shortened: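 This is a transcriptional endpoint in HepaRG cultures: 48 h exposure, highest concentration 100 uM. CYP2C8 mRNA is quantified by TaqMan qRT-PCR.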

CYP2C9 (gene 1559) = assay: LTEA_HepaRG_CYP2C9: Life Technologies and Expression Analysis (LTEA) Assay for CYP2C9 using HepaRG (AID 2283484)
Procedure, shortened: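 Eight-point concentration-response (highest 100 uM, half-log dilutions) in HepaRG cells for 48 h; CYP2C9 expression by qRT-PCR normalized to ACTB, GAPDH, POLR2A. Bidirectional fit, DMSO baseline.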

CYP2E1 (gene 1571) = assay: LTEA_HepaRG_CYP2E1: Life Technologies and Expression Analysis (LTEA) Assay for CYP2E1 using HepaRG (AID 2283485)
Procedure, shortened: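 CYP2E1 transcript measured by Fluidigm qRT-PCR against three housekeeping genes in human HepaRG cells treated 48 h (top 100 uM, half-log steps, 0.5% DMSO vehicle). Gain or loss fitted relative to DMSO baseline.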

CYP4A11 (gene 1579) = assay: LTEA_HepaRG_CYP4A11: Life Technologies and Expression Analysis (LTEA) Assay for CYP4A11 using HepaRG (AID 2283486)
Procedure, shortened: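 Differentiated HepaRG cells, serum-free induction medium, exposed 48 h in duplicate to 8-point half-log series from 100 uM in 0.5% DMSO. CYP4A11 mRNA measured by qRT-PCR, normalized to ACTB, GAPDH, POLR2A; bidirectional fit versus DMSO.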

[6] = read-out: Cytochrome P450 3A4 (Homo sapiens) (UniProt P08684); assay: LTEA_HepaRG_CYP3A4: Life Technologies and Expression Analysis (LTEA) Assay for CYP3A4 using HepaRG (AID 2283487)
Procedure, shortened: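 In a human hepatic line (HepaRG), duplicate wells were treated 48 h with up to 100 uM chemical in half-log dilutions. Endpoint: CYP3A4 mRNA induction or loss relative to 0.5% DMSO vehicle, by qRT-PCR.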

[7] = read-out: DNA damage-inducible transcript 3 (DDIT3), DDIT3 (gene 1649); assay: LTEA_HepaRG_DDIT3: Life Technologies and Expression Analysis (LTEA) Assay for DNA damage-inducible transcript 3 (DDIT3) using HepaRG (AID 2283488)
Procedure, shortened: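 DDIT3 transcript was quantified by qRT-PCR with ACTB/GAPDH/POLR2A normalization after 48 h chemical treatment of differentiated HepaRG cells in 0.5% DMSO. Dosing was eight-point, half-log, top 100 uM, duplicate wells. Curves fitted bidirectionally versus DMSO.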

[8] = read-out: Pro-epidermal growth factor (Homo sapiens) (UniProt P01133); assay: LTEA_HepaRG_EGF: Life Technologies and Expression Analysis (LTEA) Assay for Epidermal growth factor (EGF) using HepaRG (AID 2283489)
Procedure, shortened: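 Differentiated human HepaRG cells, plated 48 h then switched to serum-free induction medium, were exposed for 48 h to test chemicals (8-point half-log series, top 100 uM, 0.5% DMSO). EGF mRNA was quantified by qRT-PCR, normalized to ACTB, GAPDH, POLR2A.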

[9] = read-out: Early growth response protein 1 (EGR1) transcription factor, EGR1 (gene 1958); assay: LTEA_HepaRG_EGR1: Life Technologies and Expression Analysis (LTEA) Assay for Early growth response protein 1 (EGR1) transcription factor using HepaRG (AID 2283490)
Procedure, shortened: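 EGR1 expression change in human HepaRG after 48 h chemical exposure, assessed by housekeeping-normalized qRT-PCR; concentration-response up to 100 uM, fitted in both directions against DMSO controls.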

[10] = read-out: Ezrin (EZR), EZR (gene 7430); assay: LTEA_HepaRG_EZR: Life Technologies and Expression Analysis (LTEA) Assay for Ezrin (EZR) using HepaRG (AID 2283491)
Procedure, shortened: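 Gain or loss of EZR mRNA is scored relative to 0.5% DMSO in human HepaRG cultures treated 48 h with test chemicals in duplicate, eight half-log concentrations from 100 uM.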

[11] = read-out: Cytochrome P450 3A7 (Homo sapiens) (UniProt P24462); assay: LTEA_HepaRG_CYP3A7: Life Technologies and Expression Analysis (LTEA) Assay for CYP3A7 using HepaRG (AID 2283492)
Procedure, shortened: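 HepaRG cells plated 48 h, then dosed in serum-free induction medium for 48 h at 8 concentrations (top 100 uM, half-log steps, 0.5% DMSO). CYP3A7 mRNA by qRT-PCR, normalised to ACTB/GAPDH/POLR2A; bidirectional fit versus DMSO.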

CYP3A5 (gene 1577) = assay: LTEA_HepaRG_CYP3A5: Life Technologies and Expression Analysis (LTEA) Assay for CYP3A5 using HepaRG (AID 2283493)
Procedure, shortened: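 mRNA levels were quantified by qRT-PCR on Fluidigm arrays and normalized to three housekeeping genes. Differentiated HepaRG cells received 48 h exposure (top 100 uM, half-log steps, 0.5% DMSO vehicle, duplicate); bidirectional fitting versus DMSO.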

[12] = read-out: Fatty Acid-Binding Protein 1 (FABP1), FABP1 (gene 2168); assay: LTEA_HepaRG_FABP1: Life Technologies and Expression Analysis (LTEA) Assay for Fatty Acid-Binding Protein 1 (FABP1) using HepaRG (AID 2283494)
Procedure, shortened: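 Values reflect bidirectional concentration-response fitting of FABP1 mRNA change against 0.5% DMSO controls. Human HepaRG cultures received eight half-log doses (top 100 uM) for 48 h; expression quantified by TaqMan qRT-PCR with housekeeping-gene normalization.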

[13] = read-out: Cytochrome P450 4A22 (Homo sapiens) (UniProt Q5TCH4); assay: LTEA_HepaRG_CYP4A22: Life Technologies and Expression Analysis (LTEA) Assay for Cytochrome P450 4A22 (CYP4A22) using HepaRG (AID 2283495)
Procedure, shortened: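 qRT-PCR of CYP4A22 mRNA (Fluidigm TaqMan, normalized to three housekeeping genes) after 48 h chemical exposure of HepaRG cells; 8-point half-log series, top 100 uM, 0.5% DMSO vehicle. Bidirectional curve fitting vs DMSO baseline.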

[14] = read-out: Cytochrome P450 7A1 (Homo sapiens) (UniProt P22680); assay: LTEA_HepaRG_CYP7A1: Life Technologies and Expression Analysis (LTEA) Assay for Cytochrome P450 7A1 (CYP7A1) using HepaRG (AID 2283496)
Procedure, shortened: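 HepaRG, 48 h exposure, 8-pt half-log series from 100 uM, 0.5% DMSO vehicle, duplicates. Readout: TaqMan qRT-PCR mRNA vs three housekeeping genes; bidirectional curve fit against DMSO baseline.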

[15] = read-out: Glutathione S-Transferase (GSTA2), GSTA2 (gene 2939); assay: LTEA_HepaRG_GSTA2: Life Technologies and Expression Analysis (LTEA) Assay for Glutathione S-Transferase (GSTA2) using HepaRG (AID 2283497)
Procedure, shortened: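 Oxidative-stress marker GSTA2 is quantified by TaqMan qRT-PCR in HepaRG cultures treated 48 h across an eight-point range to 100 uM. Expression is normalized to endogenous controls and compared with 0.5% DMSO vehicle.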

Measured: AC50

Chain of Cytochrome P450 3A7 (Homo sapiens) (P24462 whole entry, looked up): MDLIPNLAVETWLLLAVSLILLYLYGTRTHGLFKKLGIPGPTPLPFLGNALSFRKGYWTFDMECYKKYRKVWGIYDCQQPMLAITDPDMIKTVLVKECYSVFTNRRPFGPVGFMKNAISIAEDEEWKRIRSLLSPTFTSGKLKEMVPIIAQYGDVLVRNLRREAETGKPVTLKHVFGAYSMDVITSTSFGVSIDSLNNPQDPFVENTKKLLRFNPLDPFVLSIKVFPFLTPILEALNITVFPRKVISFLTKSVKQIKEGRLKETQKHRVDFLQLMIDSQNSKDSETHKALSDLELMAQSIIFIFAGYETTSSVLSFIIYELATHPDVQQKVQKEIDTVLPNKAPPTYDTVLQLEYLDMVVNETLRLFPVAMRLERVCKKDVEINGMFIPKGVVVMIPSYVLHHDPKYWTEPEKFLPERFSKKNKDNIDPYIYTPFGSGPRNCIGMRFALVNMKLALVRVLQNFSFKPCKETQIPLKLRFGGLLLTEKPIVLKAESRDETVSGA
Chain of Cytochrome P450 3A4 (Homo sapiens) (P08684 whole entry, looked up): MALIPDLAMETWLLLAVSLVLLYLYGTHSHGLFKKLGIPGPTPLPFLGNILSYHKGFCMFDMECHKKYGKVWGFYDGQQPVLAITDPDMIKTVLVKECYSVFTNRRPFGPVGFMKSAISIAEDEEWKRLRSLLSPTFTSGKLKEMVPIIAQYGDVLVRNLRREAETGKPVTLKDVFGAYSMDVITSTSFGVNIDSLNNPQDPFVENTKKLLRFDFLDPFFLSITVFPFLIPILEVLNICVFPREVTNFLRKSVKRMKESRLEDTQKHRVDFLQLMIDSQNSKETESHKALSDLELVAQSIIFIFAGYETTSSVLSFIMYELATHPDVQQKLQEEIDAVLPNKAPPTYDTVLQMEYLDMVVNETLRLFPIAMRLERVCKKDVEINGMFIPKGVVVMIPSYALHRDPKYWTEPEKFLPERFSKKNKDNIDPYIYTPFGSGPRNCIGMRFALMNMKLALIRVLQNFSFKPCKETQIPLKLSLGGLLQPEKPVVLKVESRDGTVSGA
Chain of Cytochrome P450 2C19 (Homo sapiens) (P33261 whole entry, looked up): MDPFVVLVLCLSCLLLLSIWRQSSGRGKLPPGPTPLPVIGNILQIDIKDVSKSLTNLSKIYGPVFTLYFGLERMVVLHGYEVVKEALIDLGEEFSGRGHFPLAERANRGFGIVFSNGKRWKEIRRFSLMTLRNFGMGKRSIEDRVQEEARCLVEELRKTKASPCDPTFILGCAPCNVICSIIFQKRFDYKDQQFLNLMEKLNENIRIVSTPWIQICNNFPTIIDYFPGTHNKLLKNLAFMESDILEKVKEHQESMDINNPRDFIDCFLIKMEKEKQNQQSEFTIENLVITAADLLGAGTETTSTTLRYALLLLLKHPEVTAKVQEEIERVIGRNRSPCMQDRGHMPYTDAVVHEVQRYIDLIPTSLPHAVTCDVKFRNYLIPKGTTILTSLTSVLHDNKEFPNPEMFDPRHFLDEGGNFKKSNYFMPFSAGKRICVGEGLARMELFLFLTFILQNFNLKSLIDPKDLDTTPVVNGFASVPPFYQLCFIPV

O=C(O)Cc1cc(I)c(Oc2cc(I)c(O)c(I)c2)c(I)c1
inactive: [1] | [10]
active: [2] 0.0864 µM | [3] 56.7 µM | [4] 55.3 µM | [5] 62.7 µM | CYP2C8 (gene 1558) 61.5 µM | CYP2C9 (gene 1559) 53.8 µM | CYP2E1 (gene 1571) 6.65 µM | CYP4A11 (gene 1579) 53.2 µM | [6] 50.7 µM | [7] 51.9 µM | [8] 57.3 µM | [9] 51.6 µM | [11] 45.4 µM | CYP3A5 (gene 1577) 26.7 µM | [12] 62 µM | [13] 54.5 µM | [14] 48.2 µM | [15] 56.7 µM

CC(C)CCCCCCOC(=O)CCCCC(=O)OCCCCCCC(C)C
active: [2] 50 µM | [4] 31.8 µM
inactive: [1] | [3] | CYP2C8 (gene 1558) | CYP2C9 (gene 1559) | CYP2E1 (gene 1571) | [6] | [7] | [8] | [9] | [10] | [11] | CYP3A5 (gene 1577) | [12] | [13] | [14] | [15]

CCC(C)(C)C1CCC(O)CC1 (stereo not given)
active: [4] 16 µM
inactive: [1] | [2] | [3] | CYP2C8 (gene 1558) | CYP2C9 (gene 1559) | CYP2E1 (gene 1571) | [6] | [7] | [8] | [10] | [11] | CYP3A5 (gene 1577) | [12] | [13] | [14] | [15]
